ABHD5-PLIN5 inh: blocks binding of human ABHD5 to perilipin-5 | Q00G26+Q8WTS1 | Split G. princeps luciferase complementation, luminescence, 4 h | inhibition, % at 4 µM | actives 0.78% (n = 360,000) | AID 602281;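 active = inhibition above the mean inhibition across every tested compound plus 3 SD, cut at about 22% in these data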;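 also: 0% = DMSO only wells and the 100% control is not disclosed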
Target sequence (Q00G26 whole entry, looked up): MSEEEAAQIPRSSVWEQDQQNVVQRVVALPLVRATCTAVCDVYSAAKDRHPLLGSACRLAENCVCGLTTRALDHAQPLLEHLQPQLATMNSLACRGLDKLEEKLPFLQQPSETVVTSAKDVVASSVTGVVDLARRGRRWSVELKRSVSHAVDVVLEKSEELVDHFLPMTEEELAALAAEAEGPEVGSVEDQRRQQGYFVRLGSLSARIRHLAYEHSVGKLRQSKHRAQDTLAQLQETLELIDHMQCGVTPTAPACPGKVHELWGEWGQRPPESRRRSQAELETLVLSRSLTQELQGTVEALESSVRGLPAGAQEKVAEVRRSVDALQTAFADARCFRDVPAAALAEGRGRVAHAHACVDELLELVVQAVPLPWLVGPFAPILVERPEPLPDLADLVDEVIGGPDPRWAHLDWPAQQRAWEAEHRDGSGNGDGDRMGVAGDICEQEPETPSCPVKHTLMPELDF
Target sequence (Q8WTS1 whole entry, looked up): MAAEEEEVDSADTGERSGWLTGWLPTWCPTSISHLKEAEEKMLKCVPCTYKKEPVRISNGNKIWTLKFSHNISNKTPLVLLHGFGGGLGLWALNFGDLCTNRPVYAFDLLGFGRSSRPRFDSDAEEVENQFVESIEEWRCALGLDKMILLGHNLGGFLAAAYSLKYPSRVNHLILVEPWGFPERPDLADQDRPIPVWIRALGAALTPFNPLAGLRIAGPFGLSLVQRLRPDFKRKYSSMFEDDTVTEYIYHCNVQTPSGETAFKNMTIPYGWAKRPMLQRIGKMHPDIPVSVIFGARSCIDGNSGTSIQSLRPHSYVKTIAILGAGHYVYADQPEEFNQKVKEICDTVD
HTR2A ag: mouse HTR2A agonism via beta-arrestin recruitment | activation, % at 7.6 µM | CHO-K1 mHTR2A beta-arrestin complementation, luminescence; percent of 30 µM serotonin response | actives 0.66% (n = 360,000) | AID 624169;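 active = activation above a run cutoff, the mean activation of all tested compounds plus 3 SD, cut at about 14% in these data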;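 also: 0% = plate median of compound wells and 100% = 30 µM serotonin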
NTR1 agonist: NTR1 (human) agonism; NTR1-U2OS beta-arrestin-GFP spot imaging, agonist mode; activation, % at 20 µM; actives 0.17% (n = 330,000);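 active = activation at or above 40% of the spot to cytoplasm intensity ratio, with at least 20 cells analyzed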;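 also: 0% = DMSO without peptide and 100% = 100 nM NTR1 peptide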
Granule exo inh: blocks lytic granule exocytosis; AID 651702; TALL-104 LAMP-1 surface exposure, flow cytometry; cells stimulated with thapsigargin and PMA; actives 0.66% (n = 360,000); inhibition, % at 10 µM;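 active = inhibition above about 55%, limit read from the data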
Beta2AR agonist: agonists of human beta-2 adrenergic receptor inducing internalization. response, % (test concentration not listed). AID 504454. Am2.2-beta2AR cells, FAP receptor internalization, flow cytometry. P07550. actives 0.43% (n = 340,000);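 active = response above a set limit, near 3 SD of response in nonfluorescent compounds, cut at about 42% in these data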
Granule exo CP1: blocks lytic granule exocytosis; TALL-104 cells, LAMP-1 externalization, flow cytometry; stimulated with PMA plus thapsigargin; shares compounds with Granule exo inh; actives 11% (n = 1,500); inhibition, % at 10 µM; in the data active = inhibition above about 60%;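 also: 0% = stimulated vehicle wells and 100% = unstimulated wells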
Numbers without * were called inactive; . = not tested or not shown. Hits are enriched below; roughly 2.3% of the tested compounds scored in any of these assays.

SMILES | ABHD5-PLIN5 inh | HTR2A ag | NTR1 agonist | Granule exo inh | Beta2AR agonist | Granule exo CP1
CC(=O)N1CCSc2ccc(S(=O)(=O)NCCc3ccc(C)cc3)cc21 | -8 | -3 | 0 | 62* | -8 | -10
CCOC(=O)C(C(=O)OCC)C(C(=O)OCC)N1CCOCC1 (configuration not stated) | 0 | -2 | 6 | 88* | 19 | 14
Cc1ccc(C)c(S(=O)(=O)NCCCc2ccccc2)c1 | -4 | 4 | 0 | 58* | 7 | -14
CCCCn1cnc2c(c(-c3ccccc3)c(-c3ccccc3)n2Cc2ccco2)c1=N | 12 | 2 | 39 | 64* | -1 | 18
COc1ccc(N2CCN(CC(=O)Nc3c(C)cccc3C)CC2)cc1 | -3 | -4 | . | 6 | . | .
Cc1cc(C(=O)CN2C(=O)NC(C)(c3ccc(F)c(F)c3)C2=O)c(C)n1C1CC1 (configuration not stated) | -4 | -2 | . | 60* | . | -14
CCc1ccccc1NC(=O)CNC(=O)c1ccc(-n2cncn2)c([N+](=O)[O-])c1 | 0 | 3 | 0 | 66* | -1 | -2
COc1ccc(CN2CCN(C(=O)c3cccnc3)CC2)cc1Br | 1 | 2 | -1 | -13 | -1 | .
C/C(=N\N=C(/C)c1cccc(N)c1)c1cccc(N)c1 | -6 | -3 | -2 | 2 | 4 | .
COc1ccc(OC)c(-c2csc(NC(=O)Cc3ccccc3)n2)c1 | 0 | -18 | 6 | 59* | 0 | -13
O=C(Nc1nc2ccc(SC(F)F)cc2s1)c1ccc(NS(=O)(=O)c2ccc(F)c(F)c2)cc1 | -17 | 11 | 4 | 76* | 17 | 104*
CCCCOc1ccc(/C=C2/Sc3ccccc3C2=O)cc1 | 1 | 2 | -1 | 5 | 3 | .
O=C(O)C(Cc1c[nH]c2ccccc12)N1C(=O)C2C3c4ccccc4C(c4ccccc43)C2C1=O (configuration not stated) | -1 | 1 | 1 | 1 | 3 | .
COc1cccc(C2=Nn3c(nnc3-c3ccccc3O)SC2)c1 | -1 | -3 | 2 | 2 | -5 | .
CCN(CC)CCSc1nnc2c3cc(C)ccc3n(Cc3ccccc3)c2n1 | 5 | -11 | 4 | 64* | 4 | -10
CC1C(=O)N(Cc2ccccc2F)c2ccccc2N1C(=O)c1c(F)cccc1F (configuration not stated) | -1 | 4 | 12 | 35 | 12 | .
COc1cc(CN2C[C@@H](CO)O[C@@H](n3cnc4c(NCc5ccco5)ncnc43)C2)cc(OC)c1OC | 6 | 2 | . | -12 | . | .
COc1ccc(C(=O)N(CCc2ccccc2)Cc2cccs2)c(OC)c1 | -3 | -8 | 1 | 64* | -5 | -10
CN(C)CCNC(C(=O)Nc1cc(Cl)cc(Cl)c1)c1ccccc1 (configuration not stated) | 11 | 2 | -2 | -3 | 9 | .
CCOc1ccccc1N(C(=O)c1ccco1)C(C(=O)NC1CCCC1)c1cccs1 (configuration not stated) | -5 | 4 | 0 | 60* | -5 | -14
CCOC(=O)C1c2cccc(O)c2CCN1C(C)=O (configuration not stated) | 2 | 0 | . | 114* | . | -13
CC1CC(=O)c2cc(-c3ccccc3)oc2C1 (configuration not stated) | 1 | 2 | . | -6 | . | .
COc1ccc(CC(C)Nc2cccc(SC)c2)cc1 (configuration not stated) | 6 | 4 | 2 | 2 | 4 | .
CC[C@@H]1C(=O)[C@H](Cc2ccccc2)[C@H]2CCCC(=O)N3CC[C@@H]1[C@@H]23 | -2 | 3 | . | 63* | -11 | -14
Fc1cccc(NC(=S)N2CCc3ccccc32)c1 | -11 | 3 | 1 | 64* | -1 | -4
SMILES | ABHD5-PLIN5 inh | HTR2A ag | NTR1 agonist | Granule exo inh | Beta2AR agonist | Granule exo CP1
CN1CCN(Cc2c(O)ccc3occ(C(=O)c4ccccc4)c23)CC1 | 2 | -5 | -2 | 0 | 3 | .
O=C(Nc1cccc(O)c1)c1cccc(S(=O)(=O)N2CCCCCC2)c1 | -2 | -3 | 0 | 59* | 7 | -13
O=C(COc1ccc2ccccc2c1Br)N1CCCCC1 | -7 | 3 | 1 | -2 | -8 | .
OC(COc1ccc(Cl)cc1)CN1CCN(c2ccccn2)CC1 (configuration not stated) | 0 | 6 | 1 | -3 | -8 | .
COc1ccccc1CCNC(=O)CCSc1nc(-c2ccco2)cc(C(F)(F)F)n1 | 1 | 0 | 2 | 64* | -14 | -5
CC1CC(C)CN(C(=O)c2ccc(C(=O)c3ccccc3)cc2)C1 (configuration not stated) | -7 | -4 | 1 | 0 | -8 | .
N=c1n(CC(=O)c2ccc(Br)s2)c2ccccc2n1Cc1ccccc1 | 15 | -8 | 10 | 77* | 14 | 45
COCCn1c(C)cc(/C=C(\C#N)C(=O)OCC(=O)N(C)c2c(N)n(Cc3ccccc3)c(=O)[nH]c2=O)c1C | -3 | 6 | -1 | -4 | -3 | .
Nn1c(SCc2nc3ccccc3[nH]2)nnc1-c1ccccc1 | 3 | 2 | -1 | -2 | -5 | .
CCN1CCN(c2ccc(NC(=O)CCc3c(C)nc4c(-c5ccc(F)cc5)c(C)nn4c3C)cc2)CC1 | 17 | -4 | 4 | 57* | 11 | -10
CCOC(=O)C1(Cc2cccc(Cl)c2)CCCN(C(=O)c2c(CC)noc2C)C1 (configuration not stated) | 2 | 0 | 0 | 59* | -2 | -5
CCCCn1c(NCc2ccc3c(c2)OCO3)nc2ccccc21 | 4 | -1 | 0 | 67* | -30 | -3
Cc1cc(NC(=O)COC(=O)CNC(=O)c2cccs2)c([N+](=O)[O-])cc1C | 3 | -2 | 2 | -3 | -1 | .
CCN1CCN(c2ncnc3c2sc2nc(N4CCOCC4)c4c(c23)CCC4)CC1 | -3 | -2 | . | 0 | -1 | .
Nc1nc(SCC(=O)Nc2ccccc2C(F)(F)F)[nH]c(=O)c1-c1ccccc1 | 2 | -3 | 1 | 4 | 3 | .
CCn1c(Sc2ccc(N)cc2Cl)nc2ccccc21 | 10 | -1 | 3 | 3 | -1 | .
O=C(c1ccco1)N(CCC(c1ccccc1)c1ccco1)Cc1ccc(F)cc1 (configuration not stated) | 9 | -10 | 3 | 59* | 24 | -11
CCOC(=O)c1ccc(NC(=O)COc2ccc(CNC3CCCCC3)cc2OC)cc1 | 8 | -8 | 2 | 60* | -2 | -12
COc1cccc(CNC(=O)COC(=O)C2CCN(c3ccc(C(F)(F)F)cn3)CC2)c1 | -4 | -3 | 0 | -17 | -3 | .
O=C(/C=C/c1ccc(O)c(O)c1)c1ccccc1O | 10 | -6 | 21 | 0 | 14 | .
COc1cc(OC)cc(C(=O)Nc2ccc(-c3nc4ccccc4o3)cc2)c1 | 2 | -1 | 8 | 100* | 18 | 39
COc1ccc(CC(=O)Nc2ccc3c(c2)C(=O)N(CCC(=O)O)C3=O)cc1 | -2 | 4 | 0 | -8 | 1 | .

Compound activity: PubChem BioAssay, several laboratories
